Results on 40 compounds are retold here after PubChem BioAssay (Tox21).

Each structure is given as a SMILES string. Records with an inconclusive call do not appear. Where a call stands in place of a potency, no number is given. Calls of active or inactive are those of the source. Calls follow the shape of the full dose curve.
Potency is read from the fitted curve at half-maximal effect.

A short description of the assay: qHTS assay to identify small molecule agonists of the NFkB signaling pathway - cell viability counter screen (AID 1159515). Also: nearly all actives have a fitted effect of over 55% in size. The conditions noted are these: NFkB-bla ME-180 viability, CellTiter-Glo luminescence, 5 h; series mostly up to 61 µM. The source says: National Center for Advancing Translational Sciences [NCATS]
NIH Chemical Genomics Center [NCGC]
U.S. Environmental Protection Agency [EPA]
National Institutes of Environmental Health Sciences [NIEHS]
National Toxicology Program [NTP]
U.S. Food and Drug Administration [FDA]
Transcription factors and their stimulated target gene expression play pivotal roles across many cellular processes including responses to environmental stimuli. Proper regulation of associated pathways is critical to maintain cell health and function. Constitutive activation of transcription factor pathways has been implicated in tumors as it may block cellular functions such as apoptosis and lead to invasion and metastasis. One important transcription factor that stimulates gene expression in response to cytokines, UV radiation, and other stimuli is nuclear factor-kappa B (NFkB). To measure activation of the NFkB pathway, the CellSensor NFkB-bla ME-180 cell line (Life Technologies, Carlsbad, CA) that stably expresses beta-lactamase reporter gene under the regulation of a NF-kB response element was used. This assay allows measurement of the NFkB pathway activity induced by compounds in a ME-180 cell line. This system quantitates NF-kB activity using a FRET-based assay system where beta-lactamase expression disrupts FRET, allowing for fluorescent measurement of activity. This cell line has been used to screen the Tox21 10K compound library and to identify compounds that induce the NFkB pathway activity. The cytotoxicity of the Tox21 compound library against the NFkB-bla ME-180 cell line was tested in parallel by measuring cell viability using the CellTiter-Glo assay in the same wells.
Tox21 Assay Protocol Summary:
NFkB-bla ME-180 cells were dispensed at 2,000 cells/6 uL of assay medium per well into black wall/clear-bottom 1536-well plates using a Multidrop Combi (ThermoFisher Scientific, Waltham, MA) dispenser. After the assay plates were incubated at 37 C and 5% CO2 for an overnight, 23 nL of compounds dissolved in DMSO, positive controls or DMSO only was transferred to the assay plate by a Pintool station (Kalypsys, San Diego, CA). The assay plates were incubated at 37 C and 5% CO2 for 5 hr. One uL of LiveBLAzer B/G FRET substrate (Life Technologies) was added using a Flying Reagent Dispenser (Aurora Discovery, San Diego, CA) and the plates were incubated at room temperature for 1.5 hr. Fluorescence intensity (405 nm excitation, 460 nm and 530 nm emissions) was measured using an Envision plate reader (PerkinElmer, Shelton, CT). For cytotoxicity, 3 ul/well of CellTiter-Glo reagent was added into the assay plates using an FRD. After 30 min incubation at room temperature, the luminescence intensity was measured using a ViewLux plate reader (PerkinElmer).
In general terms: Quantitative high-throughput screening tests each substance at several concentrations.
Turning to `O=C(Cc1ccccc1)OCCc1ccccc1`, the Potency result is “inactive”.
The same measure for `CNC(=O)Oc1cccc(N=CN(C)C)c1`: “inactive”; for `CCCN(CCC)c1c([N+](=O)[O-])cc(C(C)C)cc1[N+](=O)[O-]`: “inactive”; for `Nc1ccc2c(c1)Cc1ccccc1-2`: “inactive”.
Turning to `CC(C)[C@@H](C(=O)O[C@@H](C#N)c1cccc(Oc2ccccc2)c1)c1ccc(Cl)cc1`, the Potency entry is “inactive”.
The same measure for `C=CC(C)(CCC=C(C)C)OC(=O)c1ccccc1N` (stereo not given): “inactive”.
The same measure for `CCCC[N+]1(C)[C@@H]2CC(OC(=O)[C@H](CO)c3ccccc3)C[C@H]1[C@@H]1O[C@@H]12` (stereo not given in full): “inactive”.
The same measure for `CC(C)(C)CC(C)(C)c1ccc(O)cc1`: 21.9 µM (active); for `C=CCc1ccccc1O`: “inactive”.
As for `FC(Cl)(Cl)C(F)(Cl)Cl`, the Potency result is “inactive”.
The same measure for `CCCCC(CC)COC(=O)c1c(Br)c(Br)c(Br)c(Br)c1C(=O)OCC(CC)CCCC` (stereo not given): “inactive”; for `CCCC[N+](CCCC)(CCCC)CCCC`: “inactive”; for `CCCC(C)(COC(N)=O)COC(=O)NC(C)C` (stereo not given): “inactive”.
The same measure for `O=C(O)C(O)C(O)C(=O)O` (stereo not given): “inactive”; for `CC(=O)OC(c1ccccc1)C(Cl)(Cl)Cl` (stereo not given): “inactive”.
In the case of `CC(C)(C)NCC(O)c1cc(Cl)c(N)c(C(F)(F)F)c1` (stereo not given), the Potency result is “inactive”.
For the compound `CC(CC(C(N)=O)(c1ccccc1)c1ccccc1)N(C)C` (stereo not given), the Potency entry is “inactive”.
For `CCN(C(C)=O)c1cccc(-c2ccnc3c(C#N)cnn23)c1`, the Potency result was “inactive”.
The same measure for `C#C[C@]1(O)CC[C@H]2[C@@H]3CCC4=CC(=O)CCC4=C3C=C[C@@]21CC`: “inactive”; for `Oc1cccc(Cl)c1`: “inactive”.
Consider `O=[N+]([O-])c1cc(Cl)c(Cl)cc1Cl`, for which the Potency entry is “inactive”.
The same measure for `CCCCCCCCCCCCN(C)C`: “inactive”.
The same measure for `O=C1NC(=O)C(=O)C(=O)N1`: “inactive”; for `O=C(O)C(F)(F)C(F)(F)C(F)(F)C(F)(F)C(F)(F)F`: “inactive”.
Turning to `O=C1c2ccccc2C(=O)N1SC(Cl)(Cl)Cl`, the Potency entry is “inactive”.
Turning to `CCOP(=O)(O)C(N)=O`, the Potency entry is “inactive”.
Regarding `Cc1nnc(-c2ccccc2)c(=O)n1N`, the Potency result is “inactive”.
The same measure for `COc1ccc(C(=O)c2c(C)n(CCN3CCOCC3)c3ccccc23)cc1`: “inactive”.
Consider `O=C(NCNC(=O)NC1C(=O)NC(=O)N1CO)NC1C(=O)NC(=O)N1CO` (stereo not given), for which the Potency entry was “inactive”.
Take `Nc1cccc2ccccc12`: the Potency entry was “inactive”.
The same measure for `OCCSSCCO`: “inactive”; for `COc1ccc(C(O)(c2cncnc2)C2CC2)cc1` (stereo not given): “inactive”.
On to `Cc1ccc2c(C)cccc2c1`, for which the Potency result was “inactive”.
Turning to `Nc1ccccc1C(=O)OCC(O)CO` (stereo not given), the Potency entry was “inactive”.
With `CC[N+]1(C)CCCC(OC(=O)C(O)(c2ccccc2)c2ccccc2)C1` (stereo not given), the Potency result was “inactive”.
The same measure for `CCCCCCCCP(=O)(O)O`: “inactive”.
The same measure for `CCCCC1C(=O)NC(=O)N(C2CCCCC2)C1=O` (stereo not given): “inactive”; for `CC(Oc1cccc(Cl)c1)C(=O)O` (stereo not given): “inactive”.
With `CC(O)CN1CCN(CC(=O)[O-])CCN(CC(=O)[O-])CCN(CC(=O)[O-])CC1.[Gd+3]` (stereo not given), the Potency result is “inactive”.
The same measure for `NC(=S)c1c(Cl)cccc1Cl`: “inactive”.
